Here are results for 23 compounds from PubChem BioAssay (Tox21).

Each structure is given as a SMILES string. Results filed as inconclusive are left out. Some structures have more than one record in an assay (separate samples or runs), and their calls can disagree. Calls of active or inactive are those of the source. Unless noted, calls come from the whole dose curve.

Experiment [1] is described as follows: qHTS assay to identify small molecule antagonists of the vitamin D receptor (VDR) signaling pathway - cell viability counter screen (AID 743225; active = well fitted curve in the direction sought with a large enough effect in the repeat runs; an effect the other way counts as inactive or inconclusive; note: nearly all actives have a fitted effect of over 50% in size). The procedure, abridged:
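VDR-bla HEK 293T cells, 4 h pre-incubation at 37C, then compound plus 1-alpha,25-dihydroxyvitamin D3 (3 nM final) for 16 h. After the beta-lactamase FRET read, CellTiter-Glo was added to the same wells; luminescence after 30 min at room temperature.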
(qHTS replaces the single test concentration by a dilution series.)

A short description of experiment [2]: qHTS assay to identify small molecule agonists of the NFkB signaling pathway (AID 1159509; active = well fitted curve in the direction sought with a large enough effect in the signal ratio in the repeat runs, not every such curve was filed as active; the % refers to the signal ratio; note: series mostly up to about 61 µM). The procedure, abridged:
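NFkB-bla ME-180 cells with a beta-lactamase reporter under an NF-kB response element were plated overnight, treated with compounds in DMSO for 5 hr at 37 C, then loaded with FRET substrate for 1.5 hr at room temperature.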

Experiment [3] in a line: qHTS assay to identify small molecule agonists of the NFkB signaling pathway - cell viability counter screen (AID 1159515). Note: nearly all actives have a fitted effect of over 55% in size. Note: potency is the fitted concentration of half-maximal effect. The method, boiled down: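 Viability in NFkB-bla ME-180 cells was measured by CellTiter-Glo luminescence, 30 min room temperature, in wells already treated 5 hr with compounds and read for reporter FRET.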
The nature of experiment [4]: qHTS assay to identify small molecule agonists of the endoplasmic reticulum stress response signaling pathway - cell viability counter screen (AID 1159517).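 Note: HeLa cells carrying an ER stress response element beta-lactamase reporter; series mostly up to about 61 µM; nearly all actives have a fitted effect of over 50% in size.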 The method, boiled down:
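Counter-screen wells were identical to the reporter wells. Cells were plated at 1,500 per well and dosed for 5 hr, then read for luminescence 30 min after CellTiter-Glo addition.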

In experiment [5] the target is Nuclear receptor ROR-gamma (Homo sapiens) (UniProt P51449). The experiment is described as follows: qHTS assay to identify small molecule antagonists of the retinoid-related orphan receptor gamma (ROR-gamma) signaling pathway (AID 1159521; active = well fitted curve in the direction sought with a large enough effect in the repeat runs; an effect the other way counts as inactive or inconclusive; note: nearly all actives have a fitted effect of over 50% in size; note: potency is the fitted concentration of half-maximal effect). The procedure, abridged:
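Tet-on RORγ CHO cells carrying a ROR response element–luciferase reporter were pretreated with compounds for 2 h, then induced with 1 uM (final) doxycycline hyclate for 16 h at 37 C. Antagonism was read as decreased ONE-Glo luminescence.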

Experiment [6] is described as follows: qHTS assay to identify small molecule agonists of the vitamin D receptor (VDR) signaling pathway - cell viability counter screen (AID 743224; active = well fitted curve in the direction sought with a large enough effect in the repeat runs; an effect the other way counts as inactive or inconclusive; note: nearly all actives have a fitted effect of over 50% in size; note: potency is the fitted concentration of half-maximal effect). The method, boiled down: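 VDR-bla cell line, quantitative HTS format; 16 h compound incubation (37C, 5% CO2); ATP-based CellTiter-Glo luminescence measured in the reporter assay wells.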
Experiment [7] in a line: qHTS assay to identify small molecule antagonists of the retinoid-related orphan receptor gamma (ROR-gamma) signaling pathway - cell viability counter screen (AID 1159520; active = well fitted curve in the direction sought with a large enough effect in the repeat runs; an effect the other way counts as inactive or inconclusive; note: nearly all actives have a fitted effect of over 50% in size; note: potency is the fitted concentration of half-maximal effect). The method, boiled down: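 Tet-on ROR gamma CHO cells were given compounds for 2 hr, then doxycycline hyclate at 1 uM final, and incubated 16 hr at 37 C. Viability was measured as ATP content by CellTiter-Glo luminescence.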

Experiment [8] is described as follows: qHTS assay to identify small molecule agonists of the AP-1 signaling pathway (AID 1159526).
Experiment [9] can be described thus: qHTS assay to identify small molecule agonists of the AP-1 signaling pathway - cell viability counter screen (AID 1159525). Note: nearly all actives have a fitted effect of over 55% in size. The method, boiled down: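 AP-1-bla ME-180 cells in Opti-MEM with 0.5% dialyzed FBS, compound exposure 5 h at 37 C in 15-point titration. Viability read in the same wells as ATP content by CellTiter-Glo luminescence, normalised to tetra-n-octylammonium bromide and DMSO controls.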

The nature of experiment [10]: qHTS assay to identify small molecule agonists of the endoplasmic reticulum stress response signaling pathway (AID 1159516; active = well fitted activation curve with a large enough effect in the signal ratio in the repeat runs, not every such curve was filed as active; the % refers to the signal ratio). The method, boiled down: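 ER stress element reporter (bla) in HeLa. 1,500 cells/well, overnight attachment; 5 hr compound; 2 hr RT substrate; dual-emission fluorescence.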

For `CCCN(CCCl)c1c([N+](=O)[O-])cc(C(F)(F)F)cc1[N+](=O)[O-]`, the Potency entry in [1], in [3], in experiment [4] and in experiment [5] was “inactive” throughout. In addition, the result in experiment [2] was inactive.

For `Cc1ccccc1C(=O)Nc1cccc(OC(C)C)c1`, the Potency result in experiment [6], in experiment [3], in experiment [4] and in experiment [7] was “inactive” in each case. Further, the compound was called inactive in experiment [2] and in experiment [8].

Turning to `C[N+](C)(C)CCCl`, the Potency entry in experiment [6], in experiment [1], in experiment [3], in experiment [7], in [5] and in experiment [9] was “inactive” throughout. In addition, the compound was classed as inactive in experiment [2] and in experiment [8].

For `CCOP(=S)(OCC)Oc1cc(Cl)c(Br)cc1Cl`, the result in experiment [2] was inactive. Besides, the Potency result in experiment [3], in [7], in experiment [5] and in experiment [9] was “inactive” in each case.

As to `CCOC(=O)C(Cl)C(C)=O` (stereo unspecified), the Potency entry in [6], in experiment [3], in experiment [7], in experiment [5] and in experiment [9] was “inactive” in each case. The result in experiment [2] and in experiment [8] was inactive.

Regarding `NS(=O)(=O)C(F)(F)C(F)(F)C(F)(F)C(F)(F)C(F)(F)C(F)(F)C(F)(F)C(F)(F)F`, the Potency in [6] was 49 µM (active); in [5] it was 54.5 µM (active). Further, the outcome in experiment [2] and in experiment [8] was inactive. Also, the Potency result in experiment [3], in experiment [7] and in experiment [9] was “inactive” each time.

On to `CCO[C@H]1O[C@@H]2OC3(C)CC[C@H]4[C@H](C)CC[C@@H]([C@H]1C)[C@@]24OO3`, for which the Potency result in experiment [6], in experiment [1], in experiment [3], in [4], in experiment [7] and in [9] was “inactive” throughout. For the same compound, the result in [2] was inactive.

On to `Brc1ccc(Oc2ccccc2)cc1`, for which the Potency entry in [6], in experiment [1], in experiment [3], in experiment [7] and in experiment [9] was “inactive” throughout. Besides, the compound was classed as inactive in [2] and in experiment [8]. For the same compound, in [5], the Potency was 55.8 µM (active) and inactive.

In the case of `c1ccc(CN2CCNCC2)cc1`, the Potency result in experiment [6], in experiment [1], in experiment [3], in experiment [4], in experiment [7] and in [9] was “inactive” throughout. The result in experiment [2] and in experiment [8] was inactive.

`COP(=S)(OC)Oc1ccc([N+](=O)[O-])cc1Cl`: the Potency entry in [6], in [3], in experiment [7] and in experiment [9] was “inactive” throughout. The result in experiment [2] and in experiment [8] was inactive. Moreover, in experiment [5], the Potency was 43.3 µM (active).

`C=CC(=O)OC`: the Potency entry in experiment [6], in experiment [1], in experiment [3], in experiment [4], in experiment [7] and in experiment [9] was “inactive” each time. The call in experiment [2] and in experiment [8] was inactive.

Consider `Sc1ccccc1Cl`, for which the Potency entry in experiment [6], in [3], in [7], in [5] and in experiment [9] was “inactive” in each case. Moreover, the outcome in [2] and in experiment [8] was inactive.

Take `CN1C(=O)C(O)N=C(c2ccccc2)c2cc(Cl)ccc21` (stereo unspecified): the Potency result in experiment [6], in experiment [1], in experiment [3], in experiment [7], in [5] and in [9] was “inactive” throughout. Also, the call in [2] and in experiment [8] was inactive.

Take `II`: the Potency result in [6], in experiment [1], in experiment [3] and in experiment [4] was “inactive” in each case. Further, the compound was classed as inactive in experiment [2]. Also, the Potency in experiment [7] is 30.6 µM (active).

As for `Brc1ccccc1`, the Potency entry in [6], in [1], in experiment [3], in [7], in experiment [5] and in [9] was “inactive” each time. Besides, the call in experiment [2] and in [8] was inactive.

As to `COC(=O)C(Br)CBr` (stereo unspecified), the Potency result in experiment [6], in [1], in [3], in [4], in [5] and in [9] was “inactive” throughout. The compound was called inactive in experiment [2] and in experiment [8].

`Cn1sc(Cl)cc1=O`: the Potency entry in [6], in [1], in experiment [3], in [4] and in [9] was “inactive” in each case. For the same compound, the call in [2] was inactive. For the same compound, in experiment [7], the Potency was 61.1 µM (active).

`CCCCCCCCCC(=O)O[C@H]1CC[C@H]2[C@@H]3CCC4=CC(=O)CC[C@@H]4[C@H]3CC[C@]12C`: the Potency result in experiment [1], in experiment [3], in experiment [4], in experiment [5] and in experiment [9] was “inactive” each time. In addition, the outcome in [2] and in experiment [8] was inactive.

Regarding `CC(C)(C)c1cc([N+](=O)[O-])cc([N+](=O)[O-])c1O`, the call in [2] was inactive. Besides, the Potency entry in experiment [3], in experiment [4] and in [9] was “inactive” throughout. The Potency in experiment [5] is 6.09 µM (active).

Regarding `O=C(NC(=O)c1c(F)cccc1F)Nc1cc(Cl)c(Oc2ncc(C(F)(F)F)cc2Cl)c(Cl)c1`, the compound was called inactive in experiment [2]. Also, the Potency entry in [3], in [4] and in [9] was “inactive” throughout. In addition, the Potency in experiment [5] was 20.8 µM (active).

`Cc1c(F)c(F)c(COC(=O)C2C(/C=C(\Cl)C(F)(F)F)C2(C)C)c(F)c1F` (stereo unspecified): the Potency result in [6], in experiment [1], in experiment [3], in experiment [4], in experiment [7] and in experiment [9] was “inactive” each time. Moreover, the compound was classed as inactive in experiment [2] and in experiment [8].

As to `O=S1(=O)OC(c2cc(Br)c(O)c(Br)c2)(c2cc(Br)c(O)c(Br)c2)c2ccccc21`, the Potency entry in experiment [1] and in experiment [9] was “inactive” each time. The compound was classed as inactive in [2] and in experiment [8]. The results for the Potency in experiment [3], in experiment [7] and in experiment [5] were 40 µM (active), 7.91 µM (active) and 5.6 µM (active), respectively.

Regarding `NNC(=O)c1cccnc1`, the Potency entry in [6], in experiment [1], in [4], in [7], in experiment [5] and in [9] was “inactive” throughout. The compound was called inactive in experiment [2], in experiment [10] and in experiment [8].
